Experimental data as given in PubChem BioAssay (Tox21).
Inconclusive results are not listed. The source made the active and inactive calls. Unless noted, calls come from the whole dose curve; as a rule, active = well fitted curve in the direction sought with a large enough effect in the repeat runs; inconclusive = weak or mixed curves; inactive = no such curve, though single readings can be large; an effect the other way counts as inactive or inconclusive.

Experiments:
[1] = qHTS assay to identify small molecule antagonists of the estrogen receptor alpha (ER-alpha) signaling pathway using the BG1 cell line in the presence of 0.1 nM 17-beta-estradiol - cell viability counter screen (AID 1259241); note: nearly all actives have a fitted effect of over 40% in size
Procedure, shortened: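 Viability in VM7Luc4E2 cells after 22 hr compound exposure under 0.1 nM 17beta-estradiol stimulation, by CellTiter-Fluor.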

[2] = qHTS assay to identify small molecule antagonists of the androgen receptor (AR) signaling pathway using the MDA cell line in the presence of 0.5 nM R1881 - cell viability counter screen (AID 1259242); note: nearly all actives have a fitted effect of over 45% in size
Procedure, shortened: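 qHTS format. MDA-kb2 (MMTV-luc, AR/GR responsive) + cpd + 0.5 nM R1881 final, 16 hr 37C/0% CO2 → CellTiter-Fluor 30 min → fluorescence intensity.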

[3] = molecular target: Estrogen receptor (Homo sapiens) (UniProt P03372); test: qHTS assay to identify small molecule antagonists of the estrogen receptor alpha (ER-alpha) signaling pathway using the BG1 cell line in the presence of 0.1 nM 17-beta-estradiol (AID 1259244); note: nearly all actives have a fitted effect of over 50% in size
Procedure, shortened: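 Reporter is a stably transfected luciferase under four estrogen responsive elements in VM7Luc4E2 cells expressing native full-length ER-alpha; inhibition of 0.1 nM (final) 17beta-estradiol-driven signal over 22 h is read by luminescence.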

[4] = qHTS assay to identify small molecule HDAC inhibitors - cell viability counter screen (AID 1259365); note: series mostly up to about 92 µM; nearly all actives have a fitted effect of over 50% in size
Procedure, shortened: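 Cytotoxicity was gauged in wild-type HCT-116 cells after a brief 2hr treatment with DMSO-dissolved compounds at 37C and 5% CO2, using CellTiter-Glo luminescence developed for 30min at room temperature.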

[5] = qHTS assay to identify small molecule agonists of the sonic hedgehog signaling (Shh) pathway - cell viability counter screen (AID 1259366); note: nearly all actives have a fitted effect of over 50% in size
Procedure, shortened: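 Stable Gli1-Luc NIH/3T3 clone, 2,000 cells/well. Compound exposure 24hr at 37C. Read-out: CellTiter-Fluor fluorescence.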

[6] = qHTS assay to identify small molecule antagonists of the sonic hedgehog signaling (Shh) pathway - cell viability counter screen (AID 1259367); note: nearly all actives have a fitted effect of over 55% in size
Procedure, shortened: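 Cytotoxicity was assessed in parallel with Shh reporter activity by measuring live-cell protease fluorescence (CellTiter-Fluor) in NIH/3T3 cells stably carrying Gli1-Luc, treated with compound under conditioned medium stimulation for 23 hr plus 1 hr reagent incubation.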

[7] = qHTS assay to identify small molecule agonists of the sonic hedgehog signaling (Shh) pathway (AID 1259368; calls by dose curve;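 note: NIH/3T3-derived 3T3Gli1-Luc cells carrying a stable Gli1-driven firefly luciferase reporter; series mostly up to about 92 µM; nearly all actives have a fitted effect of over 15% in size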)
Procedure, shortened: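 Quantitative high-throughput format using a Gli1-driven firefly luciferase reporter line derived from NIH/3T3 cells. After a 24 hr compound treatment at 37 C and 5% CO2, luminescence reported Gli1 response element activity.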

[8] = qHTS assay to identify small molecule antagonists of the sonic hedgehog signaling (Shh) pathway (AID 1259369; calls by dose curve; note: nearly all actives have a fitted effect of over 45% in size)
Procedure, shortened: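 Stable Gli1-Luc reporter NIH/3T3 clone; quantitative HTS in stimulated mode with conditioned medium. Luminescence measured after 24hr compound treatment at 37 C.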

[9] = qHTS assay to identify small molecule agonists of the androgen receptor (AR) signaling pathway in the presence of an antagonist - cell viability counter screen (AID 1259379);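 note: MDA-kb2 human breast cancer cells carrying an MMTV luciferase reporter; series mostly up to about 92 µM; nearly all actives have a fitted effect of over 25% in size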
Procedure, shortened: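 Nilutamide-containing (3.0uM final) MDA-kb2 cultures, 3,000 cells/well, were treated with compounds across 15 concentrations. After 16 hr at 37C with no CO2, cell viability was determined by CellTiter-Fluor fluorescence in the luciferase assay wells.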

[10] = qHTS assay to identify small molecule agonists of the estrogen receptor beta (ER-beta) signaling pathway - cell viability counter screen (AID 1259380); note: nearly all actives have a fitted effect of over 30% in size
Procedure, shortened: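 Steps: plate ER-beta-UAS-bla HEK293T cells, rest 6 hr; add compounds in DMSO; incubate 16 hr at 37C, 5% CO2; add FRET substrate 2 hr; add CellTiter-Glo, wait 30 min at room temperature; read luminescence.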

[11] = qHTS assay to identify small molecule antagonists of the estrogen receptor beta (ER-beta) signaling pathway - cell viability counter screen (AID 1259382); note: series mostly up to about 92 µM; nearly all actives have a fitted effect of over 55% in size
Procedure, shortened: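 Viability is scored by CellTiter-Glo luminescence (30 min, room temperature) in ER-beta-UAS-bla HEK293T wells already read for reporter fluorescence. Compound exposure lasts 16 hr at 37C alongside 1nM 17-beta-estradiol in charcoal-stripped serum medium.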

[12] = molecular target: Estrogen receptor (Homo sapiens) (UniProt P03372); test: qHTS assay to identify small molecule agonists of the estrogen receptor alpha (ER-alpha) signaling pathway in the presence of an antagonist (AID 1259383; calls by dose curve; note: top concentration of the series differs between compounds; nearly all actives have a fitted effect of over 15% in size)
Procedure, shortened: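 Readout was ERE-driven luciferase luminescence in VM7Luc4E2 cells, which express full-length ER-alpha endogenously. Compounds were tested at 15 concentrations for 22hr alongside 10.0nM ICI-182,780 (final concentration).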

[13] = qHTS assay to identify small molecule agonists or antagonists of the thyroid stimulating hormone receptor (TSHR) signaling pathway - wild type cell line counter screen (AID 1259384; calls by dose curve)
Procedure, shortened: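 Wild-type HEK293 cells were plated 18 h at 37 C/5% CO2, pin-dosed with compound plus Ro20-1724 medium, held 30 min at room temperature, then given cAMP-d2 and anti-cAMP-cryptate; fluorescence was read after 1 h. Fifteen concentrations, triplicate.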

[14] = molecular target: Thyrotropin receptor (Homo sapiens) (UniProt P16473); test: qHTS assay to identify small molecule antagonists of the thyroid stimulating hormone receptor (TSHR) signaling pathway (AID 1259385; calls by dose curve; note: nearly all actives have a fitted effect of over 20% in size)
Procedure, shortened: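 TSHR-HEK293 cells were plated and held 18 h at 37C/5% CO2, then given compound plus Ro20-1724 and stimulated with TSH at 1.5 ng/mL final. After 30 min at room temperature, cAMP was detected with cAMP-d2/anti-cAMP-cryptate (1 h) by fluorescence.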

[15] = qHTS assay to identify small molecule HDAC inhibitors (AID 1259364);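 note: wild-type HCT-116 cells with endogenous class I/II HDAC activity; top concentration of the series differs between compounds; nearly all actives have a fitted effect of over 45% in size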
Procedure, shortened: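 Quantitative high-throughput format: overnight-seeded HCT-116 cells got compounds for 2 hr at 37C; HDAC-Glo I/II reagent added, 30 min RT, luminescence measured.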

[16] = qHTS assay to identify small molecule phospholipidosis (PLD) inducers (AID 1259344; active = well fitted curve in the direction sought with a large enough effect; an effect the other way counts as inactive or inconclusive)
Procedure, shortened: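 Cells (HepG2, 900 per well) attach for 4 h, receive LipidTOX Red and compound together, incubate 24 h at 37 C, are fixed 30 min with paraformaldehyde/Hoechst, then imaged at one site per well.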

[17] = molecular target: Estrogen receptor beta (Homo sapiens) (UniProt Q92731); test: qHTS assay to identify small molecule agonists of the estrogen receptor beta (ER-beta) signaling pathway (AID 1259377; active = well fitted activation curve with a large enough effect in the signal ratio in the repeat runs, not every such curve was filed as active; the % refers to the signal ratio)
Procedure, shortened: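 Measured by fluorescence intensity from a B/G FRET beta-lactamase substrate (2 h, room temperature) in ER-beta-UAS-bla HEK293T cells treated with DMSO-dissolved compounds for 16 hr at 37C and 5% CO2.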

[18] = molecular target: Estrogen receptor beta (Homo sapiens) (UniProt Q92731); test: qHTS assay to identify small molecule antagonists of the estrogen receptor beta (ER-beta) signaling pathway (AID 1259378; active = well fitted inhibition curve with a large enough effect in the signal ratio in the repeat runs, not every such curve was filed as active; the % refers to the signal ratio)
Procedure, shortened: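 ER-beta-UAS-bla HEK293T (GripTite) cells in 2% charcoal-stripped FBS medium were preincubated 6 hr at 37C, dosed with compound, then stimulated with 1 nM E2 (final) for 16 hr; beta-lactamase reporter read by B/G FRET fluorescence after 2 hr substrate loading.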

Measured: Potency

Chain of Estrogen receptor (Homo sapiens) (P03372 whole entry, looked up): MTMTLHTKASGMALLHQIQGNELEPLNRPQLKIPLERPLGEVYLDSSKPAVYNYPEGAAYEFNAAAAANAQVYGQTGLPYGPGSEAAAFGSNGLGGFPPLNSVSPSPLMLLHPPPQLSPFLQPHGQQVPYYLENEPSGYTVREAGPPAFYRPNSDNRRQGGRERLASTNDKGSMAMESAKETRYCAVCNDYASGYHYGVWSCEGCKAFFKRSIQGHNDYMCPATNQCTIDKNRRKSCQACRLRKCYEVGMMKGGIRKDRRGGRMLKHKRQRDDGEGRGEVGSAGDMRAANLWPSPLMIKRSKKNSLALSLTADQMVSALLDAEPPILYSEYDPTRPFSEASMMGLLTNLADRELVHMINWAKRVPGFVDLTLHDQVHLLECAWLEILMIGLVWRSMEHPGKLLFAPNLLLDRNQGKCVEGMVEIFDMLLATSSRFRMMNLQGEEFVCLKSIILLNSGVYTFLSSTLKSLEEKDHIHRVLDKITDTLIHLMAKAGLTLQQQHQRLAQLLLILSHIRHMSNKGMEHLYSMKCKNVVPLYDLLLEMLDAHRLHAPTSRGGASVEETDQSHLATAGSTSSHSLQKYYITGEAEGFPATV
Chain of Thyrotropin receptor (Homo sapiens) (P16473 whole entry, looked up): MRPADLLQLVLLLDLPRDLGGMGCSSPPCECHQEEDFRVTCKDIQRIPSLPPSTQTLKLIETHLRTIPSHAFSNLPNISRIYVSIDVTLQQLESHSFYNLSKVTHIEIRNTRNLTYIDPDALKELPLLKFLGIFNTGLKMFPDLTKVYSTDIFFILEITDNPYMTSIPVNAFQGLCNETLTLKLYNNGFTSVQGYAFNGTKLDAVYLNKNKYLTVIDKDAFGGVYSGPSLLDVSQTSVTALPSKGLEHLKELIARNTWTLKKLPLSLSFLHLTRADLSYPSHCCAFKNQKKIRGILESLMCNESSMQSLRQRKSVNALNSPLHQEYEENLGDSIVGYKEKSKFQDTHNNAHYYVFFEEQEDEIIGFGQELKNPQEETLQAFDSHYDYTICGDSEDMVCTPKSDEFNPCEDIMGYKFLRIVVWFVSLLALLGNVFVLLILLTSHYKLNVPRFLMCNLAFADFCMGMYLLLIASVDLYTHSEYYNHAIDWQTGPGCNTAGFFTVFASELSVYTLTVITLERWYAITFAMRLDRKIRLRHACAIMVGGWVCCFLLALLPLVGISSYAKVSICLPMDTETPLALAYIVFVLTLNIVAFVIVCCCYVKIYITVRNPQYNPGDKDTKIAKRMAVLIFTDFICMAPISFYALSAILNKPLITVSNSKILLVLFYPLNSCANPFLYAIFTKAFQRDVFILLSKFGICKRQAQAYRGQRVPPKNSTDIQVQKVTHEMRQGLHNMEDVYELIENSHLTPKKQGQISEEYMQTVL
Chain of Estrogen receptor beta (Homo sapiens) (Q92731 whole entry, looked up): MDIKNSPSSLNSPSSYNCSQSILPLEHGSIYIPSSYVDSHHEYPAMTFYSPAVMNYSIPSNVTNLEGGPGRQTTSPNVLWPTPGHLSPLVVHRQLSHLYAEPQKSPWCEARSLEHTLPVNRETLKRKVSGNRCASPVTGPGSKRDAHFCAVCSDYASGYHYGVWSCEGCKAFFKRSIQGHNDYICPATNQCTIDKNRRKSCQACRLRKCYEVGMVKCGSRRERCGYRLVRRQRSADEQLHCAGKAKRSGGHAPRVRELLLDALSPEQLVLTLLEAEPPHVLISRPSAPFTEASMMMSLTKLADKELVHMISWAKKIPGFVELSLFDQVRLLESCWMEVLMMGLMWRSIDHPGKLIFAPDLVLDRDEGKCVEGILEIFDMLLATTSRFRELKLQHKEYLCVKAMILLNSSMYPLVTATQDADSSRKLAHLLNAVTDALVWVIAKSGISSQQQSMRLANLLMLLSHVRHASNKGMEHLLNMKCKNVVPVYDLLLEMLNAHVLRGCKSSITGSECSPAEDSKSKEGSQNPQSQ

C=CCOCC1CO1 (configuration not stated)
not listed: [15] | [16] | [17] | [18]
inactive: all other assays above

Oc1cccc(Cl)c1
not listed: [14] | [16] | [17] | [18]
inactive: all other assays above

COC(=O)Cc1ccccc1
inactive: [1] | [2] | [3] | [4] | [5] | [6] | [7] | [8] | [11] | [12]

Cc1ccc2c(C)cccc2c1
not listed: [6] | [16] | [17] | [18]
inactive: all other assays above

O=C(NC(=O)c1cc(F)c(F)cc1Cl)Nc1cc(F)ccc1N1CCC(C(=O)O)CC1
not listed: [8] | [16] | [17] | [18]
inactive: all other assays above

CCCCCCCCCCCCCCCl
not listed: [15] | [16] | [17] | [18]
inactive: all other assays above

CCOC(=O)NC(O)C(Cl)(Cl)Cl (configuration not stated)
not listed: [15] | [17] | [18]
inactive: all other assays above

COc1ccc(C(O)(c2cncnc2)C2CC2)cc1 (configuration not stated)
not listed: [16]
inactive: all other assays above

CCCC1CCCCN1 (configuration not stated)
not listed: [15] | [17] | [18]
inactive: all other assays above
